PubChem BioAssay (NCI)
The panel holds about 83,000 compounds, 20% with a hit somewhere; the sample as a whole holds those more often.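 Step 1: grow cells in 96-well plates. Step 2: add test compound at a single concentration. Step 3: incubate 48 h. Step 4: record percent growth.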 Activity calls are given as the source filed them. The calls were made as follows: active = growth percent below 10; inactive = the rest.

How the values were obtained:
Assay in all cases: NCI-60 one-dose screen, 48 h (100 = growth as untreated, 0 = no growth, -100 = all killed)
Settings in all cases: 10 µM unless noted
[1] = test system: NCI-H23 lung
[2] = test system: NCI-H226 lung
[3] = test system: NCI-H322M lung
[4] = test system: HOP-62 NSCLC
[5] = test system: NCI-H460 lung
[6] = test system: A549/ATCC NSCLC
[7] = test system: 786-0 renal
[8] = test system: COLO 205 colon
[9] = test system: NCI-H522 lung
[10] = test system: HOP-92 NSCLC

Measured: growth

O=c1ccc2cc3ccccc3cc2[nH]1
inactive: [1] 93.1% | [2] 94% | [3] 114% | [4] 95.4% | [5] 93.8% | [6] 102% | [7] 103% | [8] 121%

CCN(CC)CC(C)(C)C(=O)/C=C/c1ccccc1
inactive: [1] 62.1% | [2] 63.5% | [3] 67.7% | [4] 90.6% | [5] 32.3% | [9] 60.6% | [6] 80.3% | [7] 60% | [8] 53.4%

O=C(O)c1cn(C2CC2)c2cc(N3CCN(Cc4nc5c(cnn5-c5ccc([N+](=O)[O-])cc5)c(=O)[nH]4)CC3)c(F)cc2c1=O
inactive: [1] 101% | [2] 94.8% | [3] 99.1% | [4] 103% | [5] 105% | [9] 95% | [6] 102% | [7] 98.9% | [8] 112%

COc1ccc(Cl)cc1Nc1nc(C(F)(F)F)ccc1C(=O)N/N=C/c1cccnc1
inactive: [1] 41.5% | [2] 51.9% | [3] 59% | [4] 54% | [5] 33.6% | [9] 29.3% | [6] 58.7% | [7] 18.7% | [8] 44.5%

CCc1ccc(C(c2ccc(CC)cc2)C(Cl)(Cl)CCl)cc1
inactive: [1] 92.8% | [2] 101% | [3] 110% | [4] 99.1% | [5] 98.8% | [9] 83% | [6] 149% | [7] 84% | [8] 100%

O=C(NC(Cc1ccccc1)C(=O)CCl)OCc1ccccc1 (configuration not stated)
active: [9] 6.56%
inactive: [1] 69.4% | [2] 54.4% | [3] 111% | [4] 87.1% | [5] 69.6% | [6] 116% | [7] 79.8% | [8] 80.2%

C/C=C/C(N)=O
inactive: [1] 96.9% | [2] 93.4% | [3] 93.4% | [4] 109% | [5] 102% | [9] 104% | [6] 106% | [8] 107%

CCN(CC)CCCC(C)Nc1ccnc2c(OC)cccc12 (configuration not stated)
inactive: [1] 106% | [2] 111% | [3] 141% | [4] 108% | [5] 125% | [6] 106% | [7] 113% | [8] 114%

COc1ccc(-c2cc(-c3cccnc3)nc3sc4c(=O)n(-c5ccc(C)cc5)nnc4c23)cc1OC
inactive: [1] 98% | [2] 93% | [3] 97.6% | [4] 95.5% | [5] 100% | [9] 101% | [6] 102% | [8] 102%

COCCCN=C(N)c1ccc(NC(=O)c2ccc(C(=O)Nc3ccc(C(N)=NCCCOC)cc3)cc2)cc1
inactive: [1] 82.1% | [2] 90.7% | [3] 90.5% | [4] 81.6% | [5] 102% | [9] 97.5% | [6] 106% | [7] 87.7% | [8] 105%

COc1c2ccccc2c(OC)c2[nH]c(=O)ccc12
active: [1] -11.3% | [4] -13.2% | [5] -57.7%
inactive: [2] 37.1% | [3] 22.2% | [9] 71.3% | [7] 89.7% | [8] 38.2%

COCCOC(=O)C1=C(C)NC(=S)NC1c1ccc2c(c1)OCO2 (configuration not stated)
inactive: [1] 96.2% | [2] 90.2% | [3] 101% | [4] 98% | [5] 112% | [9] 94.3% | [6] 101% | [7] 107% | [8] 117%

COc1ccc2nc3cc(Cl)ccc3c(N3CCN(c4ccnc(N5CCOCC5)n4)CC3)c2c1
active: [9] -51.4%
inactive: [1] 46.1% | [2] 89.2% | [3] 94.4% | [4] 71.5% | [5] 76.5% | [6] 95.2% | [7] 92.8% | [8] 31.1%

COc1cc2c(cc1O)CCc1cc(O)cc(OC)c1-2
inactive: [1] 99.3% | [2] 87.4% | [3] 101% | [4] 105% | [5] 93.8% | [9] 61.5% | [6] 87.6% | [7] 97.1% | [8] 110%

CCOC(=O)N1CCN(c2nc(Nc3cc(C)[nH]n3)c3ccccc3n2)CC1
inactive: [1] 65.8% | [2] 34.8% | [3] 88.5% | [4] 49.6% | [5] 23.1% | [9] 10.4% | [6] 34.4% | [7] 44% | [8] 14%

Cc1ccc(NC(=O)c2sc3nc4c(cc3c2N)C(=O)CCC4)cc1C
inactive: [1] 32.7% | [2] 80.2% | [3] 42.5% | [4] 23.5% | [6] 19.5% | [7] 37.4%
active: [5] 7.88% | [9] -9.22% | [8] -25.2%

O=C1Nc2c(ccc(Cl)c2Cl)/C1=C/c1cc(Br)c(O)c(Br)c1
active: [9] 9.37%
inactive: [1] 73.9% | [2] 78.5% | [3] 90.3% | [4] 79.1% | [5] 46.1% | [6] 51.4% | [7] 74.6% | [8] 79.2%

CCCCCCCCCCNC(=O)CCl
inactive: [1] 47.5% | [2] 85.7% | [3] 92.8% | [4] 81.3% | [5] 92.9% | [9] 50.4% | [6] 93.6% | [7] 82.3% | [8] 116%

Clc1ccc(-c2nnc(COc3ccccc3Cl)o2)cc1
inactive: [1] 80.6% | [2] 93.8% | [3] 76.9% | [4] 61.3% | [5] 82.9% | [9] 70.9% | [6] 58.3% | [7] 23.3% | [8] 90.8%

Nc1c(C(=O)Nc2ccccc2Cl)sc2nc3c(cc12)CCCCCC3
inactive: [1] 72.4% | [2] 31% | [3] 49.2% | [4] 27% | [5] 30.8% | [9] 58% | [6] 29% | [8] 33.8%
active: [7] -55.3%

CC/C=C\C[C@H](O)C/C=C1/C(=O)C=C[C@@H]1C/C=C\CCCC(N)=O
active: [1] -38.3% | [2] -39.7% | [4] -15.6% | [5] -9.93% | [9] -19.3% | [6] -23.5% | [7] -24.2% | [8] -27.8%
inactive: [3] 29.7%

CC(=O)O[C@H]1CC[C@]2(C)[C@H]3CC[C@@H]4[C@H]5[C@H](C(C)C)CC[C@]5(C(=O)OCC(CO)(CO)N=C(N)N)CC[C@@]4(C)[C@]3(C)CC[C@H]2C1(C)C
inactive: [1] 77.7% | [2] 91.4% | [3] 70.2% | [4] 86.1% | [6] 54.6% | [7] 74.3%
active: [5] -32.4% | [9] -69.6% | [8] -89.9%

Cc1cc(=O)oc2cc(Oc3nc(-c4cccs4)cn4c(-c5cccs5)cnc34)ccc12
inactive: [1] 56.6% | [2] 83% | [3] 89.4% | [4] 59% | [5] 50.5% | [9] 74.6% | [6] 58.5% | [8] 75%

CC(=O)OCC1OC(OC2=C(CC=C(Cl)Cl)C(=O)c3ccccc3C2=O)C(OC(C)=O)C(OC(C)=O)C1OC(C)=O (configuration not stated)
inactive: [1] 105% | [2] 85% | [3] 102% | [4] 92.7% | [6] 102% | [7] 102% | [8] 97.6%
active: [10] -9.2% | [9] 3.88%

Cc1cc(Nc2nc(-c3cccnc3)nc3ccccc23)n[nH]1
inactive: [1] 65.2% | [2] 43.9% | [3] 81.3% | [4] 64.1% | [5] 41.9% | [9] 43.7% | [6] 19% | [7] 55%
active: [8] -10.2%

CCC(c1ccc(O)cc1)C(CC)c1ccc(O)c(F)c1 (configuration not stated)
inactive: [1] 77% | [2] 91.6% | [3] 91.1% | [4] 94.5% | [5] 98.9% | [9] 77.9% | [6] 89% | [7] 75.4% | [8] 114%

CCCCCC(=O)N(CCCC)CCCC
inactive: [1] 107% | [2] 99.7% | [3] 89.4% | [4] 104% | [5] 110% | [6] 100% | [7] 104% | [8] 125%

O=C1Nc2ccccc2C12CC(c1ccccc1)=NN2 (configuration not stated)
inactive: [1] 70% | [2] 79.3% | [3] 66.3% | [4] 58.6% | [5] 33.2% | [9] 24.6% | [6] 39.3% | [7] 61.7% | [8] 31.4%

COc1cc2c(=O)n(CC3CCCCC3)c3c4cc[nH]c4ncc3c2cc1OC
active: [8] 6.79%
inactive: [1] 45.3% | [2] 34.5% | [3] 59% | [4] 19.2% | [5] 21.1% | [9] 35.1% | [6] 31.6% | [7] 46.4%

CC/C=C\C[C@H](F)C/C=C1/C(=O)C=C[C@@H]1C/C=C\CCCC(=O)O
inactive: [1] 62.7% | [2] 104% | [3] 93.6% | [4] 111% | [5] 50.6% | [9] 31% | [6] 68.3% | [7] 82.4% | [8] 48.5%

COc1ccc(S(=O)(=O)NCCCNc2nccc(-c3c(-c4cccc(N)c4)nc4sccn34)n2)cc1
inactive: [1] 97.4% | [2] 89.4% | [3] 101% | [4] 117% | [5] 97.1% | [9] 101% | [6] 99.7% | [7] 92.1% | [8] 75.8%
